Here are results for 59 molecules from PubChem BioAssay AID687014 (The Scripps Research Institute Molecular Screening Center, 2013).

In all, about 370,000 compounds went through this assay and about 6,800 (1.8%) were called active. This is one part of a sample in which actives are shown more often than they occur.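 How the source made its calls: active means activation above a cutoff set at the mean of all screened compounds plus 3 SD (cut at about 10% in these data); inactive means the rest.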

This assay has as its system Nuclear hormone receptor DAF-12 (Heterodera glycines), GAL4 fusion. In words: H. glycines DAF-12 receptor agonists, primary screen, cell-based, luminescence, HEK293, GAL4 fusion, UAS-luciferase (AID 687014).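 Further: 0% = DMSO wells and 100% = sodium butyrate wells.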 The following applies: HEK293 GAL4-hgDAF12 UAS-luciferase reporter, agonist luminescence; at 6.8 µM; hits give high values; normalized to butyrate control. (In a reporter assay the amount or activity of a reporter protein is the signal.)
Turning to `Cc1ccc(Nc2nc(-c3ccc(O)cc3O)cs2)nc1`, the activation is 11% (active). In the case of `COc1ccc(C(C)(O)c2nc(-c3cc(F)cc(F)c3)cs2)cc1` (centres undefined), the activation is -1.7% (inactive). As for `CCC(C)[C@@H](C(=O)OC)N(CCc1cn(Cc2ccccc2)nn1)S(=O)(=O)c1ccccc1Br` (some centres undefined), the activation was -4.53% (inactive). The same measure for `O=C(Nc1nnc(SCc2c(Cl)cccc2Cl)s1)C1CCCO1` (centres undefined): 3.2% (inactive); for `O=C(c1cc(-c2ccccc2O)on1)N1CCCC1`: 13.1% (active).

For the molecule `COC(=O)C[C@@H]1C=C[C@@H](NC(=O)c2ccc3c(c2)OCO3)[C@@H](CO)O1`, the activation was -0.93% (inactive). With `COc1ccc2nc(SCC(=O)Nc3c(C)cc(C)cc3C)[nH]c2c1`, the activation was -0.27% (inactive).

For the molecule `O=C(Nc1c(Cl)c(C2CC2)nn1-c1ccccc1)C(Cl)(Cl)Cl`, the activation was -2.93% (inactive). The same measure for `Cc1cccc(N(CC(=O)Nc2ccc(-c3nc4ccc(C)cc4s3)cc2)S(C)(=O)=O)c1`: 15% (active). Turning to `CCCOc1ccccc1-c1nc(SCCC(=O)O)n[nH]1`, the activation was -0.41% (inactive).

For `O=C(/C=C/c1ccc2c(c1)OCCO2)c1ccc(O)cc1`, the activation is 11.8% (active).

Take `O=C(Cn1c(N2CCN(C/C=C/c3ccccc3)CC2)nc2ccccc21)c1ccccc1`: the activation was -0.26% (inactive).

On to `Cc1ccccc1CN1CCCCC(NC(=O)Nc2ccccc2F)C1=O` (centres undefined), for which the activation is -3.67% (inactive). The same measure for `Cc1cc(C)c(S(=O)(=O)N2CCC(C(=O)OCc3c(C)noc3C)CC2)c(C)c1`: 1.53% (inactive); for `CNC(=O)c1sc(Nc2ccc(OCc3ccccc3)cc2)nc1C`: -1.9% (inactive). For the molecule `Cc1ccc(C(=O)Nc2ccc3c(c2)OCCO3)cc1S(=O)(=O)N1CCOCC1`, the activation was 11% (active).

`O=S(=O)(Nc1ccccc1Cl)c1cccc2nsnc12`: the activation is -1.42% (inactive). To `COc1ccc(C(=O)Nc2ccnn2C2CCN(Cc3ccncc3)CC2)cc1` belongs -1.76% (inactive); to `O=C(N/N=C\c1ccc(Br)cc1)c1ccc(Cn2cccn2)o1`, 10.5% (active). With `COc1ccc(C(=O)N2CCCN(C)CC2)c(OC)c1`, the activation was -2.22% (inactive). The same measure for `CC(NS(=O)(=O)c1ccc(Cl)cc1)C(=O)Nc1ccc2c(c1)OCCO2` (centres undefined): 1.96% (inactive).

Consider `Cc1nc(NC(=O)C(C)(C)C)sc1[N+](=O)[O-]`, for which the activation was -4.82% (inactive). The same measure for `CCOC(=O)c1cn[nH]c1NC(=S)Nc1ccccc1`: 15.5% (active). The same measure for `CC(=O)N1CCc2cc(S(=O)(=O)NCCC(=O)N3CCCC3)ccc21`: 0.07% (inactive); for `CCOc1cc(C(=O)N2CCc3cc(OC)c(OC)cc3C2)ccc1OC(F)F`: -2.99% (inactive); for `COCC(=O)N[C@@H]1C[C@@H]2O[C@@H](CO)CC[C@@H]2O[C@@H]1CCc1ccc(-c2ccccc2)cc1`: 2.02% (inactive). The same measure for `COc1ccc(C2CC=C(C(=O)O)C(c3ccccc3F)N2S(=O)(=O)c2ccc(C)cc2)cc1OC` (centres undefined): 3.93% (inactive); for `Cc1ccc2nc(-c3ccc(SCC(=O)Nc4cc(C)on4)nc3)[nH]c2c1`: 15.3% (active). With `O=C(N[C@H](Cc1ccccc1)C(=O)N1CCCN(Cc2cccs2)CC1)[C@H]1O[C@@H](n2ccc(=O)[nH]c2=O)[C@H](O)[C@@H]1O`, the activation is -0.37% (inactive). For the molecule `Cc1cccc(Cn2cnc3c(N)c(C)c(C)cc32)c1`, the activation was -4.28% (inactive). For the molecule `C=CCN1[C@H](CC(C)C)COc2cccc(N3CCCC3)c2S1(=O)=O`, the activation is 1.57% (inactive).

In the case of `Cc1cc(NC(=O)Nc2ccccc2[N+](=O)[O-])no1`, the activation was 4.97% (inactive).

Regarding `O=C1C2C3C=CC(C4CC34)C2C(=O)N1/N=C/c1ccc(-c2ccccc2[N+](=O)[O-])o1` (centres undefined), the activation was -3.65% (inactive). Take `CC(=O)c1ccc(OC(=O)N2CCOCC2)cc1`: the activation is 1.11% (inactive). To `O=C(NC1CCCC1)C(c1ccccn1)N(C(=O)c1csnn1)C1CCCC1` (centres undefined) belongs -0.77% (inactive).

As for `COP(=O)(O)CNC(=O)OCc1ccccc1`, the activation is 2% (inactive). For the molecule `CSc1ccc(C=Nn2c(-c3ccc(F)cc3)n[nH]c2=S)cc1`, the activation was -2.14% (inactive). The same measure for `CN1CCN(CCNC(=O)Nc2ccccc2[N+](=O)[O-])CC1`: 0.56% (inactive); for `CN(C)CC(=O)N[C@@H]1C[C@@H]2O[C@H](CO)CC[C@@H]2O[C@@H]1CCc1ccc(C#Cc2ccccc2)cc1`: -6.4% (inactive). The same measure for `Nn1c(SCC(=O)Nc2ccc(S(N)(=O)=O)cc2)nnc1-c1n[nH]c2c1CCC2`: 0.61% (inactive).

As to `O=C(NCc1ccccc1)[C@H]1CCCN1C(=O)[C@H]1CCCN1C(=O)c1cc(F)cc(F)c1`, the activation is -0.18% (inactive).

Consider `COc1ccc(-c2cn3cccnc3n2)cc1`, for which the activation is 14.7% (active). Consider `COc1ccc(C(=O)O/N=C(\N)c2ccccn2)cc1[N+](=O)[O-]`, for which the activation was 17.4% (active).

As to `C=C1C(C(C)C)N(C)C2=NC(c3ccccc3)CC(=O)N12` (centres undefined), the activation is -2.06% (inactive).

Regarding `C/C(=C(\C#N)C(=O)NCCCN1CCOCC1)N(C)C`, the activation was -0.63% (inactive).

As for `O=C(Nc1cccc(F)c1)NC1CCCc2ccccc21` (centres undefined), the activation was -1.37% (inactive). To `COc1ccc(C2COC(=O)C2=N)c(NC(=O)c2ccccc2)c1` (centres undefined) belongs 4.88% (inactive); to `O=C(Nc1ncccc1O)c1ccc(S(=O)(=O)N2CCCC2)cc1`, 26.2% (active). To `COc1ccc(-c2cc3ncccc3cn2)cc1` belongs 14.3% (active); to `CCn1c(SCC(C)=O)nc2sc3c(c2c1=O)CCCC3`, -0.6% (inactive). Turning to `CCS(=O)(=O)c1ccc(-c2cccc(NC(=O)c3ccc(Br)o3)c2)nn1`, the activation is 3.52% (inactive).

With `CC(=O)c1ccc(N2CCN(CC(O)c3ccccc3)CC2)cc1` (centres undefined), the activation is -0.45% (inactive). Regarding `O=S(=O)(c1ccc(SCc2ccccc2)nc1)N1CCCCCC1`, the activation is 3.56% (inactive). On to `O=C(NC(=S)Nc1cccc2c(O)cccc12)c1cccc(Br)c1`, for which the activation was 0.96% (inactive).

For the molecule `COc1ccnc(NC(=S)N2CCN(c3ncc(C(F)(F)F)cc3Cl)CC2)c1`, the activation was 2.05% (inactive). The same measure for `COc1cc(OC)cc(-c2cc3ccc(F)cc3cn2)c1`: 8.86% (inactive); for `Cc1cc(NC(=O)CSCC(=O)NC(C)c2ccccc2)no1` (centres undefined): 2.82% (inactive); for `Nc1ccc2nn(-c3ccc(Cl)cc3)nc2c1`: 18.1% (active). The same measure for `C/C(=N\NC(=O)CSc1nc2ccccc2c(=O)n1-c1ccccc1C)c1cccs1`: -2.57% (inactive).
